# PubChem BioAssay (NCATS)
# Inconclusive results are not listed. Calls of active or inactive are those of the source. Calls follow the shape of the dose curve; as a rule, active = well fitted inhibition curve with a large enough effect; inconclusive = small, poorly fitted or top-dose-only effect, or effect the other way; inactive = flat fitted curve, though single readings scatter.
# Molecular target: ATP-dependent 6-phosphofructokinase (Trypanosoma brucei brucei) (UniProt O15648)
# Assay: qHTS Assay to Find Inhibitors of T. brucei phosphofructokinase: hit validation (AID 492961);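 also: luminescence reports ADP formed as PFK phosphorylates fructose-6-phosphate with ATP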
# Settings: T. brucei PFK, ADP-Glo luminescence; series mostly up to 51.4 µM
# How it was run: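 PFK 1.25 nM, F6P 0.5 mM, ATP 0.1 mM, MgCl2 5 mM, 0.1 M TEA pH 8.0, Tween20 0.01%, BSA 0.1%; 45 min RT. ADP-Glo two-step detection, luminescence. qHTS titration; curve fitting with curve-class categorization.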
# ATP-dependent 6-phosphofructokinase (Trypanosoma brucei brucei), sequence (O15648 whole entry, looked up): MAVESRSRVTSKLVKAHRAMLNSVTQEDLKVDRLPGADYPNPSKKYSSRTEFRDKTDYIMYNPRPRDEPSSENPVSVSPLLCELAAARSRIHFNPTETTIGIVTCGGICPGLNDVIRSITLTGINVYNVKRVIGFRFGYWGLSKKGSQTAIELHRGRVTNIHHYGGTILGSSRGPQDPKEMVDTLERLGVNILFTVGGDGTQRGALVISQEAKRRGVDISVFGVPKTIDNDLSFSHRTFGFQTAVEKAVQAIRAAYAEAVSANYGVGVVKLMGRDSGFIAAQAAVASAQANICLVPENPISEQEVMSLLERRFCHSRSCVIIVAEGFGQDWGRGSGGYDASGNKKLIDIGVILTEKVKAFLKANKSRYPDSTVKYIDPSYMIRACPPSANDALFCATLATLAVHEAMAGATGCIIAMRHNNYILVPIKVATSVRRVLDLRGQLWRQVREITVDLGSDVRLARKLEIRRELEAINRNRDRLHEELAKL
row,SMILES,outcome
1,CCCCC1=NC2(CCCC2)C(=O)N1Cc1ccc(-c2ccccc2-c2nn[nH]n2)cc1,inactive
2,CC(=O)OCC(=O)[C@@]1(OC(C)=O)[C@@H](C)C[C@H]2[C@@H]3C[C@H](F)C4=CC(=O)C=C[C@]4(C)[C@@]3(F)[C@@H](O)C[C@@]21C,inactive
3,CCN(CCCc1ccccc1)CCCc1ccccc1,inactive
4,Cc1c(N(C)CS(=O)(=O)O)c(=O)n(-c2ccccc2)n1C,inactive
5,CC(C)=CCC1C(=O)N(c2ccccc2)N(c2ccccc2)C1=O,inactive
6,NCCc1ccn[nH]1,inactive
7,Nc1ccc(C(=O)Nc2ccccc2N)cc1,inactive
8,CCCCCCC[N+](CC)(CC)CCCCc1ccc(Cl)cc1,inactive
9,CC1=C(C(=O)OC(C)C)C(c2cccc([N+](=O)[O-])c2)C(C(=O)OC2CN(C(c3ccccc3)c3ccccc3)C2)=C(N)N1 (configuration not stated),inactive
10,CCOC(=O)/C=C(C)/C=C/C=C(C)/C=C/c1c(C)cc(OC)c(C)c1C,inactive
11,CN1C(CCl)Nc2cc(Cl)c(S(N)(=O)=O)cc2S1(=O)=O (configuration not stated),inactive
12,CC(C)COC(=O)c1ccc(N)cc1,inactive
13,O=C(Nc1ccc(Oc2ccc(Cl)cc2)c(Cl)c1)c1cc(I)cc(I)c1O,inactive
14,C#C[C@]1(O)CC[C@H]2[C@@H]3CCc4cc(OC5CCCC5)ccc4[C@H]3CC[C@@]21C,inactive
15,CN1CCC[C@@H]1c1cccnc1,inactive
16,CCOC(=O)OC(C)OC1=C(C(=O)Nc2ccccn2)N(C)S(=O)(=O)c2ccccc21 (configuration not stated),inactive
17,C[C@]12CCC(=O)C=C1CC[C@H]1[C@@H]3CC[C@](O)(C(=O)CO)[C@@]3(C)C[C@H](O)[C@@]12F,inactive
